Assay outcomes from PubChem.
Only a selection was taken, and hits are over-represented in it overall.
KDM5B inhibitor: KDM5B demethylase inhibition; 220,000 tested, 2.6% active; Potency, µM (series often up to 57.7 µM), actives largely listed as inhibitors; KDM5B demethylase, FDH-coupled NADH fluorescence (FDH is formaldehyde dehydrogenase); Q9UGL1; active means well fitted inhibition curve with a large enough effect; further: 0% is about no effect; nearly all actives have a fitted effect of over 70% in size
Target sequence (Q9UGL1 whole entry, looked up): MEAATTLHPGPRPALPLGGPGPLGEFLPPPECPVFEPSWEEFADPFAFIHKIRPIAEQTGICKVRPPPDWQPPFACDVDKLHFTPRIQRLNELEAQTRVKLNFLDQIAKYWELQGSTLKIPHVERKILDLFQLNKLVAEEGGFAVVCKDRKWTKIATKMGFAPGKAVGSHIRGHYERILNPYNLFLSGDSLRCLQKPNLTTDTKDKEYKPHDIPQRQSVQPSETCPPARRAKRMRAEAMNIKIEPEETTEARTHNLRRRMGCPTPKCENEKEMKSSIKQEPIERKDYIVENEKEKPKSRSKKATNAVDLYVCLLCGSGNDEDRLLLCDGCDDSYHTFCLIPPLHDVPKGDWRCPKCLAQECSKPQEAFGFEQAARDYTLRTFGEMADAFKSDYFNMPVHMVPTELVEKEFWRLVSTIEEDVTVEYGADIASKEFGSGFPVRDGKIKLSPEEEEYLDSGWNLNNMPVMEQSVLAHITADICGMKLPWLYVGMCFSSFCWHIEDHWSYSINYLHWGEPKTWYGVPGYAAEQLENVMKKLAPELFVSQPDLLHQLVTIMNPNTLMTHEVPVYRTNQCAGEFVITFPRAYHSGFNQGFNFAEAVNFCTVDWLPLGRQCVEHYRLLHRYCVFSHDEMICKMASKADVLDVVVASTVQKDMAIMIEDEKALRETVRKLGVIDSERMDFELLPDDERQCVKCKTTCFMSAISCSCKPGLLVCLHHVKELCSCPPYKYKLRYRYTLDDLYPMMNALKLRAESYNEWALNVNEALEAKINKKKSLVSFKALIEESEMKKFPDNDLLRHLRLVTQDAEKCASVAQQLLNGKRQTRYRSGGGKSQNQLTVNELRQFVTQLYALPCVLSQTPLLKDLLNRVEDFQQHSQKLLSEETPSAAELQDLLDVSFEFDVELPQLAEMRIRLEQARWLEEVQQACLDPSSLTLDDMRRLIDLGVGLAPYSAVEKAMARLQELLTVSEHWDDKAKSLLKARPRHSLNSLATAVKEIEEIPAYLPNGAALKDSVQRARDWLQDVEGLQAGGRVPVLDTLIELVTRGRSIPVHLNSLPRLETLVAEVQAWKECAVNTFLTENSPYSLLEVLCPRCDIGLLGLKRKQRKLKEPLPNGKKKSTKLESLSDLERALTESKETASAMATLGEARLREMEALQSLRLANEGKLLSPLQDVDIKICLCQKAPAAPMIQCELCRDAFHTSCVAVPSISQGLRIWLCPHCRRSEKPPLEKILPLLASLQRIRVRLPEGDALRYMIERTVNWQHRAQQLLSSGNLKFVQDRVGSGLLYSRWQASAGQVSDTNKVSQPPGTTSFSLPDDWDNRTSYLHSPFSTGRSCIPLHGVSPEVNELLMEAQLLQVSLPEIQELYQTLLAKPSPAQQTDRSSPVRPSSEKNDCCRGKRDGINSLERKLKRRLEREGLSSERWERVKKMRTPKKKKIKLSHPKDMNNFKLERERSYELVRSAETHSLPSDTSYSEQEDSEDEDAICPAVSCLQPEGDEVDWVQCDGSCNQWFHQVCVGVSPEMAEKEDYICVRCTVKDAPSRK
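Coupled FDH/NAD⁺ fluorescence readout. KDM5BΔAP 200 nM final; compound titration, 10 min RT preincubation; substrate mix 12.5 µM H3K4me3, 25 µM 2-OG, 50 µM Fe(II), 100 µM ascorbate, 0.25 mM NAD⁺, 0.25 U/mL FDH; ΔRFU over 30 min.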
An asterisk follows results filed as active; i = inactive. Potency means the concentration at half of the fitted maximal effect.

SMILES	KDM5B inhibitor
COc1ccc(C)cc1NC(=O)C1CC(=O)N(c2n[nH]c3ccccc23)C1 (centres undefined)	i
CNC(=O)N1CCC(Oc2ncccc2C(=O)N(C)C)C1 (centres undefined)	i
O=C(Cc1cccs1)N1CCC(Oc2ccccc2)C1 (centres undefined)	i
Cc1csc(NC(=O)c2nn(C(C)C)c(=O)c3ccccc23)n1	i
O=C(O)CNC(=O)C(F)(F)C(F)(F)Cl	i
CC(C)c1noc(-c2cccn3c(CNC(=O)Cc4ccccc4Cl)nnc23)n1	25µM*
Cc1ccc2c(c1)N(CCC(=O)NCCCN1CCCC1)C(=O)C(C)O2 (centres undefined)	i
COc1cc(NC(=O)c2cnc(NCc3ccccc3)nc2C)cc(OC)c1OC	i
Cc1cc(C)cc(NC(=O)C(Sc2nnnn2C2CCCC2)c2ccccc2)c1 (centres undefined)	i
CC(C)(c1ccc(OC(=O)c2ccccc2F)cc1)c1ccc(OC(=O)c2ccccc2F)cc1	i
O=C(CC1CCCO1)NC(c1ccccc1)C1CCCCC1 (centres undefined)	i
O=C(c1ccc2c(c1)OCO2)N1CCC2(CC1)N=C(c1ccc(Cl)cc1)NO2	32µM*
O=C(NCCNC(=O)c1ccccc1Nc1ccccc1)c1ccccc1Nc1ccccc1	i
COc1ccc(CNC(=O)C2=C(c3ccccc3)c3cc(Cl)ccc3S(=O)(=O)N2C)c(OC)c1	i
O=C(NC1CCCCC1)c1ccncc1	i
CCCC(=O)Nc1cccc(C(=O)NC(C(=O)O)c2c(C)n[nH]c2C)c1 (centres undefined)	i
CCCc1nc(C(=O)NCc2nc(C)cc(C(F)(F)F)n2)cs1	i
